Test results published in PubChem BioAssay (Tox21).
Records with an inconclusive call do not appear. Active and inactive are the calls of the source. Unless noted, calls follow the shape of the dose curve; as a rule, active = well fitted curve in the direction sought with a large enough effect in the repeat runs; inconclusive = weak or mixed curves; inactive = no such curve, though single readings can be large; an effect the other way counts as inactive or inconclusive.

Tests used:
[1] = qHTS assay to identify small molecule antagonists of the estrogen related receptor (ERR) signaling pathway from Tox21 library - cell viability counter screen (AID 1224834); also: nearly all actives have a fitted effect of over 30% in size; also: potency is read from the fitted curve at half-maximal effect
Summary of the method: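 Multiplexed viability counter screen in ERR cells: 17.5 h compound exposure at 37 C, CellTiter-Fluor added, 30 min at 37 C/5% CO2, fluorescence read.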

[2] = qHTS assay to identify small molecule agonists of the constitutive androstane receptor (CAR) signaling pathway - cell viability counter screen (AID 1224836); also: nearly all actives have a fitted effect of over 45% in size
Summary of the method: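 Double-stable HepG2 hepatoma cells (hCAR plus CYP2B6-2.2kb) are treated for 23 h at 37 C with test compounds in 15-point concentration series. PK11195 at 0.75 uM final is co-added. Cell viability is quantified by CellTiter-Fluor.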

[3] = qHTS assay to identify small molecule antagonists of the constitutive androstane receptor (CAR) signaling pathway - cell viability counter screen (AID 1224837); also: nearly all actives have a fitted effect of over 45% in size
Summary of the method: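 Read-out: CellTiter-Fluor fluorescence after 23 hr at 37 C/5% CO2. Cells: HepG2 double-stable for hCAR and CYP2B6-2.2kb. Compounds tested at 15 concentrations in the presence of CITCO, final concentration 50 nM.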

[4] = biological target: Nuclear receptor subfamily 1 group I member 3 (Homo sapiens) (UniProt Q14994); experiment: qHTS assay to identify small molecule antagonists of the constitutive androstane receptor (CAR) signaling pathway (AID 1224838);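 also: HepG2 cells stably expressing hCAR with CYP2B6 luciferase reporter stimulated by CITCO; nearly all actives have a fitted effect of over 40% in size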
Nuclear receptor subfamily 1 group I member 3 (Homo sapiens), sequence (Q14994 whole entry, looked up): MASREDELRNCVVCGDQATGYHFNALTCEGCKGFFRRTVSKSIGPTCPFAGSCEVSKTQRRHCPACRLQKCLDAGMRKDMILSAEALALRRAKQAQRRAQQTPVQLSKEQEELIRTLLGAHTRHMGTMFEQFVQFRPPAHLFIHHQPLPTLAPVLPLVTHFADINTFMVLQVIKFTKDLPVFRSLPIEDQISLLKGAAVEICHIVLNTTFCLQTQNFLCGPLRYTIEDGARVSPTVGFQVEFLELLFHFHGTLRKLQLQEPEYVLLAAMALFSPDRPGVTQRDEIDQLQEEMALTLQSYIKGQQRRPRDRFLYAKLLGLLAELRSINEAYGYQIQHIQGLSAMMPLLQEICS
Summary of the method: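 Read-out: ONE-Glo luciferase luminescence after 30 min at room temperature. HepG2-CYP2B6-hCAR double-stable cells, compounds in 15-point titration plus 50 nM CITCO final, 24 h at 37 C/5% CO2.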

[5] = biological target: Nuclear receptor subfamily 1 group I member 3 (Homo sapiens) (UniProt Q14994); experiment: qHTS assay to identify small molecule agonists of the constitutive androstane receptor (CAR) signaling pathway (AID 1224839);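 also: HepG2 cells stably carrying human CAR and a CYP2B6 luciferase reporter; nearly all actives have a fitted effect of over 15% in size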
Summary of the method: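 Readout: firefly luciferase luminescence via ONE-Glo. System: HepG2 double-stable for hCAR and CYP2B6-2.2kb. Conditions: 15-point compound titration, PK11195 at 0.75 uM final, 24 h incubation.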

[6] = qHTS assay to identify small molecule antagonists of the estrogen related receptor signaling pathway with the pleiotropic PPARgamma coactivator (PGC) from Tox21 10K library - cell viability counter screen (AID 1224840; active = well fitted cell-killing curve with a large enough effect in the repeat runs, not every such curve was filed as active; also: nearly all actives have a fitted effect of over 40% in size; also: potency is read from the fitted curve at half-maximal effect)
Summary of the method: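 Fluorescence read-out of CellTiter-Fluor viability reagent, added after cells had been exposed to compound in DMSO for 17.5 h at 37 C; 30 min development at 37 C/5% CO2. Cells: PGC/ERR line, 2,000/well.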

[7] = qHTS assay to identify small molecule agonists of the estrogen related receptor signaling pathway with the pleiotropic PPARgamma coactivator (PGC) from Tox21 10K library (AID 1224842); also: nearly all actives have a fitted effect of over 15% in size
Summary of the method: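 PGC/ERR reporter cell line, 2,000 cells per well, incubated 6 h at 37 C before 23 nL compound in DMSO was added. After 18 h at 37 C, One-Glo luminescence read following 30 min at room temperature.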

[8] = biological target: Thyrotropin receptor (Homo sapiens) (UniProt P16473); experiment: qHTS assay to identify small molecule agonists of the thyroid stimulating hormone receptor (TSHR) signaling pathway (AID 1224843; calls by dose curve; also: nearly all actives have a fitted effect of over 45% in size)
Thyrotropin receptor (Homo sapiens), sequence (P16473 whole entry, looked up): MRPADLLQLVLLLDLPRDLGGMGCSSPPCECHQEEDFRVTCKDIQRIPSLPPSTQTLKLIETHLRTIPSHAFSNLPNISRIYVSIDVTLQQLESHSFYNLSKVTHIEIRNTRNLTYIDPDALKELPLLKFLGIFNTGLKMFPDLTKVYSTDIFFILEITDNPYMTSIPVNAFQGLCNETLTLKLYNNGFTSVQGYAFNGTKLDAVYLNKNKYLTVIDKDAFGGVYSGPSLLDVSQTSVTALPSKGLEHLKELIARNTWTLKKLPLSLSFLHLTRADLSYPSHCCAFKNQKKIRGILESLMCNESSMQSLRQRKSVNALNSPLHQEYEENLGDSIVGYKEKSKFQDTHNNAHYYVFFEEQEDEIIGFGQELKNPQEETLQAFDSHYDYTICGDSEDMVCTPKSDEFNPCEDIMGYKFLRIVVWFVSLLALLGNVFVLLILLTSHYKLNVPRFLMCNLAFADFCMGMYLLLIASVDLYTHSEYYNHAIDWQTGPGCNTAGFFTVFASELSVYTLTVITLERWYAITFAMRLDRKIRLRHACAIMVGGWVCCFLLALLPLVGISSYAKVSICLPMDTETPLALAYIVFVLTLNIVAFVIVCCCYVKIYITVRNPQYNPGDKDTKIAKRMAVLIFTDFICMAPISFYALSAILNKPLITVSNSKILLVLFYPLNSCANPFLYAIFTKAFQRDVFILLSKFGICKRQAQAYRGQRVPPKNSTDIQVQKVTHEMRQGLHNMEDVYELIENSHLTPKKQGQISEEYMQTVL
Summary of the method: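 Agonist-mode screen: TSHR HEK293 cells received test chemicals for half an hour at room temperature, then HTRF cAMP detection reagents for one hour prior to fluorescence measurement. Each chemical ran as a 15-concentration series, triplicated.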

[9] = qHTS assay to identify small molecule agonists of the hypoxia (HIF-1) signaling pathway - cell viability counter screen (AID 1224844; calls by dose curve; also: nearly all actives have a fitted effect of over 50% in size; also: potency is read from the fitted curve at half-maximal effect)
Summary of the method: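 CellTiter-Glo luminescence read-out, 30 min RT, taken in the same wells as the beta-lactamase HRE reporter assay; HRE-bla ME-180 cells, 0.5% dialyzed FBS, 17 hr compound treatment at 37C, 5% CO2.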

[10] = qHTS assay to identify small molecule agonists of the hypoxia (HIF-1) signaling pathway (AID 1224846; active = well fitted activation curve with a large enough effect in the signal ratio in the repeat runs, not every such curve was filed as active; the % refers to the signal ratio)
Summary of the method: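 Beta-lactamase FRET read-out (CCF4-AM substrate) from ME-180 cells carrying an HRE-driven bla reporter, after 17 hrs compound exposure at 37C/5% CO2. Cells were seeded at 2,000 per well in 0.5% dialyzed FBS medium and preincubated 5 hrs.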

[11] = qHTS assay to identify small molecule agonists of H2AX - cell viability counter screen (AID 1224847; calls by dose curve; also: nearly all actives have a fitted effect of over 30% in size; also: potency is read from the fitted curve at half-maximal effect)
Summary of the method: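 For this counter screen, overnight-attached CHO-K1 cells received test compounds (15 concentrations, 0.76% DMSO final); 3 hr later at 37C, CellTiter-Glo reagent was added and luminescence recorded after 30 min at room temperature.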

[12] = qHTS assay to identify small molecule antagonists of the estrogen related receptor (ERR) signaling pathway from Tox21 library (AID 1224848); also: nearly all actives have a fitted effect of over 50% in size; also: potency is read from the fitted curve at half-maximal effect
Summary of the method: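 Quantitative high-throughput format: ERR reporter cells (2,000/well) pre-incubated 6 h, treated 18 h at 37 C with compounds in DMSO alongside positive and negative controls, then read by ONE-Glo luminescence.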

[13] = qHTS assay to identify small molecule agonists of the estrogen related receptor (ERR) signaling pathway from Tox21 library (AID 1224849; calls by dose curve; also: nearly all actives have a fitted effect of over 15% in size); conditions: ERR reporter cell line, ONE-Glo luciferase, 18 h
Summary of the method: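 Luminescence readout (ONE-Glo, 30 min RT) after 18 h compound exposure at 37 C of NTP-supplied ERR reporter cells; cells were plated 6 h before compound addition by pin tool.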

[14] = qHTS RealTime-Glo MT Cell Viability Assay in HepG2 cells - 24 hour (AID 1224867); also: nearly all actives have a fitted effect of over 50% in size
Summary of the method: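 qHTS, HepG2, 600 cells/well, RealTime-Glo (NanoLuc + prosubstrate) added with cells; 5 h preincubation; DMSO compound addition; 37 C; luminescence at 0/8/16/24/32/40 h.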

[15] = A CellTox Green Cytotoxicity Assay to monitor cytotoxicity in HEK293 cells - 0 hour (AID 1224869); also: nearly all actives have a fitted effect of over 50% in size
Summary of the method: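 Read-out: fluorescence of a cell-impermeant cyanine dye staining DNA of dead cells, proportional to cytotoxicity. HEK293, 600 cells/well with reagent, compound (23 nL DMSO) added after 5 h; reads at 0, 8, 16, 24, 32, 40 h.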

[16] = qHTS RealTime-Glo MT Cell Viability Assay in HepG2 cells - 40 hour (AID 1224870); also: nearly all actives have a fitted effect of over 50% in size
Summary of the method: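 HepG2 cells (600/well) mixed with RealTime-Glo MT reagent, settled 5 h at 37 C/5% CO2 before compound addition. Nonlytic NanoLuc luminescence from viable-cell prosubstrate reduction read repeatedly during 40 h treatment at 37 C.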

[17] = qHTS assay to identify small molecule antagonists of the estrogen related receptor signaling pathway with the pleiotropic PPARgamma coactivator (PGC) from Tox21 10K library (AID 1224841; call rule not given here)
Summary of the method: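 Luminescence read-out (One-Glo luciferase reagent, 30 min at room temperature) from PGC/ERR cells exposed to DMSO-dissolved test compounds for 18 h at 37 C; cells, 2,000 per well, had been preincubated 6 h before compound transfer.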

[18] = qHTS assay to identify small molecule agonists of H2AX (AID 1224845; active = well fitted activation curve with a large enough effect in the signal ratio in the repeat runs, not every such curve was filed as active; the % refers to the signal ratio)
Summary of the method: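 Wild-type CHO-K1 cells, plated overnight, exposed 3hr at 37C to 15 concentrations (0.76% DMSO final). Lysed, then HTRF anti-pH2AX (S139) cryptate and anti-H2AX-d2 antibodies, 24 hr room temperature; 665/620 nm emission read.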

[19] = qHTS RealTime-Glo MT Cell Viability Assay in HEK293 cells - 32 hour (AID 1224868); also: nearly all actives have a fitted effect of over 50% in size; also: potency is read from the fitted curve at half-maximal effect
Summary of the method: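 Assay medium contained NanoLuc luciferase plus cell-permeant prosubstrate, added with HEK293 cells at 600 cells/well. After 5 h at 37 C/5% CO2 compounds were added; plates stayed at 37 C for 40 h with serial luminescence reads.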

[20] = biological target: Luciferin 4-monooxygenase (Photinus pyralis) (UniProt P08659); experiment: qHTS assay to identify small molecule inhibitors of firefly luciferase (AID 1224835); also: nearly all actives have a fitted effect of over 25% in size
Luciferin 4-monooxygenase (Photinus pyralis), sequence (P08659 whole entry, looked up): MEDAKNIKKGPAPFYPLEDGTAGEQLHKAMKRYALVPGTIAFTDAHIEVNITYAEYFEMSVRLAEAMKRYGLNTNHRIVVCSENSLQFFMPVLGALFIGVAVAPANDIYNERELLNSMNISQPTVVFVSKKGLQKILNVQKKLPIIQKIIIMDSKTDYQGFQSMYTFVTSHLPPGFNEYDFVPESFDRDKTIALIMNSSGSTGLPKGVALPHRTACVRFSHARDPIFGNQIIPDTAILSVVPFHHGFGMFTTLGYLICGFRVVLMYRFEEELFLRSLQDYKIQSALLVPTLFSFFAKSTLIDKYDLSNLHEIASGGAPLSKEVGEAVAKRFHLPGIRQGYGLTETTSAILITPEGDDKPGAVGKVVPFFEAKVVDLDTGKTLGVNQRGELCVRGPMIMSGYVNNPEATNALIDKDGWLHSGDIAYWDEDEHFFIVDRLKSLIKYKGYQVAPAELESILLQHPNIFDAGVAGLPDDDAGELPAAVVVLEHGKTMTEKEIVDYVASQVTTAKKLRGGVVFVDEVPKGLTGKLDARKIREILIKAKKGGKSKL
Summary of the method: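 Biochemical qHTS: compounds run as interplate titrations against purified firefly enzyme, with D-luciferin and ATP each at its KM concentration. Light output recorded by CCD imaging.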
% is scaled to controls: 0 for no effect and ±100 for the full control effect.

CCc1ccc(Br)cc1
inactive: Potency [1] | Potency [2] | Potency [3] | Potency [4] | Potency [5] | Potency [6] | Potency [7] | Potency [8] | Potency [9] | Potency [10] | Potency [11] | Potency [12] | activity change, positive = activation ([13]; at 92.4 µM (top of the series)) 5.1% | Potency [14] | Potency [15] | Potency [16]

CC(=O)Oc1cc2c(s1)CCN(C(C(=O)C1CC1)c1ccccc1F)C2 (stereo not drawn)
inactive: Potency [1] | Potency [2] | Potency [3] | Potency [6] | Potency [17] | Potency [7] | Potency [8] | Potency [9] | Potency [10] | Potency [11] | Potency [12] | activity change, positive = activation ([13]; at 42.5 µM (top of the series)) -6.5% | Potency [14] | Potency [15] | Potency [16]

O=C(O)c1cc(=O)c2ccccc2o1
inactive: Potency [1] | Potency [2] | Potency [3] | Potency [4] | Potency [5] | Potency [6] | Potency [17] | Potency [8] | Potency [9] | Potency [18] | Potency [10] | Potency [11] | Potency [12] | activity change, positive = activation ([13]; at 42.5 µM (top of the series)) -3.87% | Potency [14] | Potency [19] | Potency [15] | Potency [16]

CC1=Nc2ccccc2C1(C)C
inactive: Potency [1] | Potency [2] | Potency [3] | Potency [6] | Potency [8] | Potency [9] | Potency [10] | Potency [12] | Potency [14] | Potency [15] | Potency [16]
active: Potency [11] 89.9 µM

O=[N+]([O-])c1ccc(O)cc1C(F)(F)F
active: Potency [1] 15.4 µM | Potency [6] 17.2 µM | Potency [12] 6.11 µM | Potency [19] 34.7 µM
inactive: Potency [20] | Potency [5] | Potency [17] | Potency [8] | activity change, positive = activation ([13]; at 92.4 µM (top of the series)) -63.3% | Potency [14] | Potency [15] | Potency [16]

[Cl][Pt-2]([Cl])([Cl])[Cl]
inactive: Potency [1] | Potency [2] | Potency [4] | Potency [6] | Potency [7] | Potency [9] | Potency [10] | Potency [11] | Potency [12] | activity change, positive = activation ([13]; at 92.4 µM (top of the series)) -8.8% | Potency [14] | Potency [15]

O=C1NC(=O)[C@@H]2CC=CC[C@H]12
inactive: Potency [1] | Potency [2] | Potency [3] | Potency [4] | Potency [5] | Potency [6] | Potency [8] | Potency [11] | Potency [12] | activity change, positive = activation ([13]; at 92.4 µM (top of the series)) -12.4% | Potency [14] | Potency [19] | Potency [15] | Potency [16]

Cc1ccc(O)c(N)c1
inactive: Potency [2] | Potency [3] | Potency [6] | Potency [11] | Potency [14] | Potency [15] | Potency [16]
active: Potency [1] 61.2 µM | Potency [9] 39 µM
